# Reference: PubChem BioAssay AID1346378 (National Center for Advancing Translational Sciences (NCATS), 2018)
# About 540 (0.13%) of roughly 420,000 compounds were called active. No stated cut-off is given here; in the data, active means activity change below about -50%; inconclusive means mostly about -30% to -49%; inactive means weaker than that. Shown is part of a subset that was picked to be rich in actives.
# Biological target: Phosphatidylinositol 4-kinase type 2-alpha (Homo sapiens) (UniProt Q9BTU6)
# Sequence (Q9BTU6 whole entry, looked up): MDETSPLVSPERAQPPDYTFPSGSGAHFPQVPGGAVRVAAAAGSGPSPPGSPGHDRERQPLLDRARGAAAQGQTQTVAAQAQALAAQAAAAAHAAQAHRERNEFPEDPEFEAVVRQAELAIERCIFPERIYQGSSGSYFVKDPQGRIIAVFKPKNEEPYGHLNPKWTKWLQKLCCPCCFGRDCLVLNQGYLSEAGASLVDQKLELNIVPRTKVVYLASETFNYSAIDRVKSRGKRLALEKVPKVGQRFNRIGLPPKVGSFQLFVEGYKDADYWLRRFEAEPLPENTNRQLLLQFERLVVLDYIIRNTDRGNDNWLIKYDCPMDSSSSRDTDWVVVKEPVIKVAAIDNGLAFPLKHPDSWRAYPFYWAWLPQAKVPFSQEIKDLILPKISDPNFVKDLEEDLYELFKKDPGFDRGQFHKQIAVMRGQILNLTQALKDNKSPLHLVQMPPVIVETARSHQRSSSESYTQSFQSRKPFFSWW
# Assay: qHTS for small molecular inhibitors of PI4K2A;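 on activity change, negative = inhibition: -100% = wells without enzyme as full effect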
# Details: purified PI4K2A, ADP-Glo luminescence, 1 h; at 76.9 µM, hits give low values
# Source text: The phosphatidylinositol 4-phosphate (PI4P) is emerging as a key regulator of lipid transfer in ER-membrane contact sites. The four different phosphatidylinositol 4-kinase (PI4K) enzymes generate PI4P in different membrane compartments supporting distinct cellular processes many of which are crucial for the maintenance of cellular integrity but also hijacked by intracellular pathogens. The goal of this screening project is to search for small molecular inhibitors of PI4K2A based on a high throughput screening strategy.The ADP-Glo assay was used as a starting point to develop a miniaturized version for HTS applications. To implement the HTS screen, the PI4K ADP-Glotrade mark Kinase assay (Promega, V9102) was miniaturized for the 1536-well format used at NCGC.
# For the robotic screening, the ADP-Glo assay using the ADP-Glotrade mark Kinase Assay kit from Promega was miniaturized and optimized on 1536-well white solid bottom plates (Greiner Bio-one). The substrate, 1.2 mM PI, prepared in the assay buffer (40mM Tris pH7.5, 20mM MgCl2, 1mM EGTA, 0.4% Triton X-100, 0.5mM DTT, 0.5mg/ml BSA) and PI4K2A enzyme, diluted also in the assay buffer to 4ug/mL, were dispensed onto the plates in equal volumes (1microl/well), pinned with 23 nL/well tested compounds or control followed by dispensation of 1microl/well 300microM ATP. The plates were incubated for one hour. Then, 2 µL/well of ADP-Glo reagent was added and incubated for 40 minutes. Next, 4microL/well of Kinase Detection Buffer was added to the plates and incubated for additional 40 minutes. All incubation steps were performed at ambient temperature. The resulting luminescence signal was measured on Viewlux plate reader (PerkinElmer). Adenosine, a partial non-specific inhibitor, was used as a positive control at 100microM final concentration to assess the assay's quality and plate-to-plate reproducibility. We also used "no enzyme" control to gauge the assay's maximal potential inhibition (IC100).
row,Compound,"activity change, negative = inhibition"
1,C=CCN(CC=C)C(=O)Nc1ccc(OCC)cc1,7.59% (inactive)
2,CO[C@]12CC[C@@]3(C[C@@H]1[C@](C)(O)C(C)(C)C)[C@@H]1Cc4ccc(O)c5c4[C@@]3(CCN1CC1CC1)[C@H]2O5,inactive
3,CCC(=O)c1ccc(OCC(=O)N2CCN(CC(=O)Nc3ccc(C)cc3)CC2)cc1,-4.83% (inactive)
4,C=CCN1C(=O)NC(=O)/C(=C/c2ccc(OCC(=O)Nc3ccc(C)cc3)cc2)C1=O,-53.5% (active)
5,CCCOC(=O)c1cncn1C(C)c1ccccc1 (stereo not given),-0.694% (inactive)
